Seven compounds from paper PMC5540273 (PLoS ONE, 2017) can be followed below.

Several values for one entry are separate records, joined by “and”; a condition that tells them apart may be missing. Equal values may be shown once. Read-outs that look alike come from different tables or passages of the source.

The subject of test [1] is BLK. The following applies: concentration: 1 μM, replicates: in singlicate, n = 1.
For test [2], the system named is BMPR1A. The following applies: concentration: 1 μM, replicates: in singlicate, n = 1.
Test [3] relates to BMPR1B. The following applies: concentration: 1 μM, replicates: in singlicate; n = 1.
The test system of test [4] is BMPR2. The following applies: concentration: 1 μM, replicates: in singlicate, n = 1.
In test [5] the test system is BMX. The following applies: concentration: 1 μM, replicates: in singlicate, n = 1.
In test [6] the test system is BRAF. The following applies: concentration: 1 μM, replicates: in singlicate, n = 1.
The subject of test [7] is T1, BRK.
T1 construct: gene PTK6
The following applies: concentration: 1 μM, replicates: in singlicate, n = 1.

Test [8] has as its system BRSK1. The following applies: concentration: 1 μM, replicates: in singlicate, n = 1.
For test [9], the system named is BRSK2. The following applies: concentration: 1 μM, replicates: in singlicate, n = 1.
The test system of test [10] is BTK. The following applies: concentration: 1 μM, replicates: in singlicate, n = 1.
Test [11] relates to BUB1. The following applies: concentration: 1 μM, replicates: in singlicate, n = 1.
Test [12] concerns CAMK1B. The following applies: concentration: 1 μM, replicates: in singlicate, n = 1.
The test system of test [13] is CAMK1D. The following applies: concentration: 1 μM, replicates: in singlicate, n = 1.
The subject of test [14] is CAMK1G. The following applies: concentration: 1 μM, replicates: in singlicate, n = 1.
For test [15], the system named is CAMK1. The following applies: concentration: 1 μM, replicates: in singlicate, n = 1.
Test [16] deals with CAMK2A. The following applies: concentration: 1 μM, replicates: in singlicate; n = 1.
Test [17] has as its system CAMK2B. The following applies: concentration: 1 μM, replicates: in singlicate; n = 1.
In test [18] the test system is CAMK2D. The following applies: concentration: 1 μM, replicates: in singlicate, n = 1.
For test [19], the system named is CAMK2G. The following applies: concentration: 1 μM, replicates: in singlicate, n = 1.
Test [20] relates to CAMK4. The following applies: concentration: 1 μM, replicates: in singlicate, n = 1.
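Note: KINOMEscan kinase panel screen.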

Consider `Cc1nnc(-c2ccc(C)c(-c3ccc(C(=O)Nc4ccc(NS(C)(=O)=O)cc4)cc3)c2)o1` [GW702865], for which the “%Inh” value in [1] was 14%; in test [2], 0%; in [3], 0%; in [4], 9%; in [5], 16%; in [6], 0%. Further, the “%Inh” value in [7] was determined as 3%; in test [8], 9%; in test [9], 0%; in test [10] it was 40%; in test [11], 35%; in [12], 10%. Besides, the “%Inh” value in test [13] was found to be 2%; in test [14], 0%; in test [15] it was 4%; in test [16], 0%; in test [17], 1%; in test [18] it was 0%. The “%Inh” value in test [19] and in test [20] was 0% each time.
Consider `CCCCCc1nc2c(N)ncnc2n1CCCCC` [SKF-97255], for which the “%Inh” value was determined as 16% in test [1]; 19% in test [2]; 0% in test [3]; 40% in [4]; 3% in test [5]; 0% in [6]. For the same compound, the “%Inh” value in test [7] is reported as 0%; in test [8], 0%; in test [9], 22%; in [10], 0%; in test [11], 0%; in [12], 0%. Besides, the “%Inh” value is given as 0% in test [13]; 15% in [14]; 0% in test [15]; 0% in test [16]; 0% in [17]; 6% in test [18]. Moreover, the “%Inh” value worked out at 0% in test [19] and 21% in test [20].
In the case of `CN1c2ccc(CNc3ccc(F)cc3)cc2-c2c(cnn2C)S1(=O)=O`, the “%Inh” value stood at 0% in test [1]; 0% in test [2]; 0% in [3]; 0% in test [4]; 0% in test [5]; 36% in test [6]. The “%Inh” value in test [7], in test [8], in test [9], in test [10], in test [11] and in test [12] was 0% throughout. For the same compound, the “%Inh” value worked out at 50% in [13]; 0% in test [14]; 63% in test [15]; 0% in [16]; 1% in test [17]; 4% in test [18]. Moreover, the “%Inh” value in test [19] and in [20] was 0% each time.
As for `Cc1c2ccc(N(C)c3ccnc(Nc4cccc(S(N)(=O)=O)c4)n3)cc2nn1Cc1ccccc1.Cl.Cl` [GW787226], the “%Inh” value in test [1] worked out at 82%; in test [2], 3%; in test [3] it was 0%; in [4], 1%; in [5], 6%; in test [6] it was 95.8%. Besides, the “%Inh” value in [7] was found to be 89%; in [8] it was 0%; in test [9], 0%; in [10] it was 0%; in test [11], 0%; in [12], 0%. For the same compound, the “%Inh” value in test [13] was 0%; in [14], 11%; in [15], 2%; in [16] it was 0%; in test [17] it was 0%; in test [18] it was 0%. The “%Inh” value worked out at 0% in test [19] and 16% in test [20].
Regarding `Cl.Cl.Cl.Fc1ccc(-c2ncn(C3CCNCC3)c2-c2ccnc(Nc3ccccc3)n2)cc1` [SB-238039], the “%Inh” value was 56% and 27% in [1] (1 µM); 0% in test [2]; 0% in test [3]; 42% and 11% in [4] (1 µM); 0% in test [5]; 19% and 0% in test [6] (1 µM). The “%Inh” value was 0% and 19% in test [7] (1 µM); 0% and 29% in test [8] (1 µM); 7% and 9% in test [9] (1 µM); 0% and 9% in test [10] (1 µM); 88% and 65% in test [11] (1 µM); 0% and 42% in [12] (1 µM). Also, the “%Inh” value in [13] (1 µM) was 0% and 9%; in test [14] (1 µM), 9% and 0%; in [15] (1 µM), 7% and 0%; in [16], 0%; in [17] it was 0%; in [18], 0%. For the same compound, the “%Inh” value in test [19] is 0%; in test [20] (1 µM), 18% and 26%.
Consider `CC(C)(CN)c1nc(-c2ccc(Cl)c(O)c2)c(-c2ccncc2)[nH]1.O=C(O)C(F)(F)F` [SB-477794], for which the “%Inh” value in test [1] (1 µM) is 98.2% and 98%; in test [2] (1 µM), 37% and 47%; in test [3], 99.9%; in test [4] (1 µM) it was 32% and 33%; in [5] (1 µM) it was 0% and 40%; in test [6] (1 µM), 97.8% and 98.5%. Besides, the “%Inh” value in [7] (1 µM) was 99.7% and 99.6%; in test [8] (1 µM), 0% and 20%; in test [9] (1 µM), 0% and 22%; in test [10] (1 µM) it was 43% and 71%; in [11] (1 µM), 100% and 98.2%; in test [12] (1 µM), 24% and 3%. Further, the “%Inh” value in test [13] (1 µM) was 10% and 9%; in test [14], 0%; in test [15] (1 µM) it was 19% and 13%; in test [16] it was 0%; in test [17], 0%; in [18] (1 µM), 11% and 0%. Moreover, the “%Inh” value in test [19] (1 µM) was 0% and 17%; in test [20] it was 0%.
On to `Fc1ccc(-c2ncn(CCCN3CCOCC3)c2-c2ccccn2)cc1` [SB-211742], for which the “%Inh” value in test [1] is on record as 9%; in test [2], 7%; in test [3], 0%; in test [4] it was 0%; in [5], 0%; in test [6] it was 0%. Also, the “%Inh” value in test [7] stood at 2%; in test [8], 6%; in test [9], 14%; in [10], 15%; in test [11], 0%; in [12], 0%. In addition, the “%Inh” value was 0% in test [13]; 0% in test [14]; 0% in test [15]; 6% in [16]; 10% in test [17]; 0% in [18]. Moreover, the “%Inh” value turned out to be 11% in test [19] and 20% in [20].
